In one assay the test system is astro (control astrocytes). Kind of assay: Drug repurposing screens with cells derived from glioblastoma tumor samples (AID 1345199). Further: nearly all actives have a fitted effect of over 40% in size. Further: potency means the concentration at half of the fitted maximal effect. On activity, negative = cell killing: on the % scale 0 is the no-effect control and ±100 the full control effect. The note with it: viability, ATP luminescence, 48 h; series mostly up to 45.9 µM. The essentials: (§1)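 Primary testing used CD133+ neurospheres from four GBM patients, seven concentrations, 48 h exposure and ATP-based viability; confirmation added three slower-growing patient lines.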

A short description of assay [1]: qHTS assay for small molecule activators of the human pregnane X receptor (PXR) signaling pathway (AID 720659; call rule not given here; further: 0% is about no effect).
A short description of assay [2]: Drug repurposing screens with cells derived from glioblastoma tumor samples (AID 1345199). Further: potency means the concentration at half of the fitted maximal effect. On activity, negative = cell killing: on the % scale 0 is the no-effect control and ±100 the full control effect. On all read-outs here: nearly all actives have a fitted effect of over 40% in size. The note with it: GBM patient neurospheres viability, ATP luminescence, 48 h; for activity, negative = cell killing: at 45.9 µM (top of the series), tumour line B; for Potency: tumour line A. The essentials: as §1

Unmarked numbers belong to inactive results. Results filed as inconclusive are left out. The source made the active and inactive calls. Unless noted, the call rests on the fitted dose curve; in most records, active means well fitted inhibition curve with a large enough effect; inconclusive means small, poorly fitted or top-dose-only effect; inactive means flat fitted curve, though single readings scatter.

Regarding `CCCCCCCCCCCCCCCC[n+]1ccccc1`, in the assay on astro, the Potency was 3.16 µM (active). Besides, the call in assay [1] was inactive.
As to `CCN1C(=O)c2ccccc2C1Nc1ccc(OCCN2CCCCC2)cc1` (stereo not drawn), in assay [2], the activity, negative = cell killing is -27.4% and the Potency was 7.94 µM (active). In addition, the Potency entry with astro was “inactive”.
Turning to `c1ccc(C(O[C@H]2CCCN(CCc3ccc4c(c3)OCO4)C2)c2ccccc2)cc1`, in assay [2], the activity, negative = cell killing was -23.2% and the Potency was 11.2 µM (active). Besides, the Potency entry in the assay on astro was “inactive”.

Source of the values: PubChem BioAssay (NCATS).
